Measurements as given in PubChem BioAssay (EPA / NIEHS).
“And” between values parts separate entries of the source, which are not always exact repeats. Identical values can stand only once. The source made the active and inactive calls. The calls were made as follows: active = hit-call score of the fitted dose curve at least 0.9, where 1 is the maximum; inactive = score below 0.9.

How the values were obtained:
[1] = read-out: Interleukin-8 (IL8), CXCL8 (gene 3576); test: BSK_hDFCGF_IL8: BioMAP Diversity Plus: hDFCGF Assay for Interleukin-8 (IL8) Biomarker Activity (AID 2283058); details: primary human foreskin fibroblasts; actives raise or lower the signal
Procedure, shortened: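 Cells used are human skin primary fibroblasts. Chemical is added, cultures run 24 h, then IL-8 is quantified by ELISA, and gain or loss versus DMSO control is fitted in both directions.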

[2] = BSK_hDFCGF_Proliferation: Cell Proliferation Assessment in the BioMAP Diversity Plus: hDFCGF Assay (AID 2283059); details: primary human foreskin fibroblasts;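 also: curves fitted for both rise and fall of signal versus DMSO baseline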
Procedure, shortened: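 This proliferation readout used SRB total-protein staining of human foreskin fibroblasts […], normalized to DMSO with bidirectional curve fitting.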

[3] = BSK_hDFCGF_SRB: Viability Assessment in the BioMAP Diversity Plus: hDFCGF Assay (AID 2283061); details: primary human foreskin fibroblasts;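 also: cells exposed to compound for 24 h before the read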
Procedure, shortened: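 Readout is SRB absorbance at 560 nm, reflecting total protein in parallel cultures of human foreskin fibroblasts harvested 24 h after chemical dosing. Activity was fitted bidirectionally relative to DMSO.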

[4] = read-out: TIMP metallopeptidase inhibitor 1 (TIMP1), TIMP1 (gene 7076); test: BSK_hDFCGF_TIMP1: BioMAP Diversity Plus: hDFCGF Assay for TIMP metallopeptidase inhibitor 1 (TIMP1) Biomarker Activity (AID 2283062); details: primary human foreskin fibroblasts; actives raise or lower the signal
Procedure, shortened: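 Human skin fibroblasts (primary), hDFCGF system; compound exposure 24 h; TIMP-1 by ELISA; bidirectional fit vs DMSO negative control; overt cytotoxicity by SRB in parallel wells.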

[5] = read-out: Vascular cell adhesion molecule 1 (VCAM1), VCAM1 (gene 7412); test: BSK_hDFCGF_VCAM1: BioMAP Diversity Plus: hDFCGF Assay for Vascular cell adhesion molecule 1 (VCAM1) Biomarker Activity (AID 2283065); details: primary human foreskin fibroblasts; actives raise or lower the signal;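 as to AC50: VCAM-1 protein level quantified by ELISA after 24 h chemical exposure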
Procedure, shortened: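 Human foreskin fibroblast primary cells, chemical exposure 24 h; VCAM-1 by ELISA; bidirectional fit, DMSO = negative control/baseline.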

[6] = read-out: Plasminogen activator inhibitor-1 (PAI1), SERPINE1 (gene 5054); test: BSK_hDFCGF_PAI1: BioMAP Diversity Plus: hDFCGF Assay for Plasminogen activator inhibitor-1 (PAI1) Biomarker Activity (AID 2283066); details: primary human foreskin fibroblasts; actives raise or lower the signal
Procedure, shortened: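 PAI-1 levels in human dermal foreskin fibroblasts were quantified by ELISA 24 h after dosing, with gain or loss analysed against DMSO. Overt cytotoxicity was checked by sulforhodamine B total-protein staining in parallel cultures.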

[7] = read-out: Interferon-gamma inducible Protein 10 (IP10), CXCL10 (gene 3627); test: BSK_KF3CT_IP10: BioMAP Diversity Plus: KF3CT Assay for Interferon-gamma inducible Protein 10 (IP10) Biomarker Activity (AID 2283068); details: primary human keratinocytes with fibroblasts; actives raise or lower the signal
Procedure, shortened: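 Signal is secreted/surface IP-10 by ELISA in a human primary skin co-culture of keratinocytes and foreskin fibroblasts, taken 24 h post-dosing; DMSO served as negative control.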

[8] = BSK_KF3CT_SRB: Viability Assessment in the BioMAP Diversity Plus: KF3CT Assay (AID 2283069); details: primary human keratinocytes with fibroblasts;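 also: fitted for both signal gain and loss against DMSO baseline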
Procedure, shortened: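 SRB read-out at 560 nm (0.1% stain, TCA-fixed cells) gauges overt cytotoxicity in a human skin keratinocyte–fibroblast co-culture 24 h post-dosing. Signal change was fitted bidirectionally relative to DMSO control.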

[9] = read-out: TIMP metallopeptidase inhibitor 2 (TIMP2), TIMP2 (gene 7077); test: BSK_KF3CT_TIMP2: BioMAP Diversity Plus: KF3CT Assay for TIMP metallopeptidase inhibitor 2 (TIMP2) Biomarker Activity (AID 2283071); details: primary human keratinocytes with fibroblasts; actives raise or lower the signal
Procedure, shortened: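 TIMP-2 measured by ELISA at 24 h in human keratinocyte/fibroblast primary co-cultures exposed to chemicals. Both increases and decreases were fitted against DMSO. Parallel cultures were stained with SRB for total protein as an overt-cytotoxicity check.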

[10] = read-out: C-C motif chemokine 2 (Homo sapiens) (UniProt P13500); test: BSK_KF3CT_MCP1: BioMAP Diversity Plus: KF3CT Assay for Monocyte Chemoattractant Protein 1 (MCP1/CCL2) Biomarker Activity (AID 2283073); details: primary human keratinocytes with fibroblasts; actives raise or lower the signal
Procedure, shortened: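 ELISA readout of MCP-1 after 24 h chemical dosing of a human skin primary co-culture of keratinocytes and foreskin fibroblasts. Activity was fitted in both directions against DMSO.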

[11] = read-out: urokinase plasminogen activator (uPA), PLAU (gene 5328); test: BSK_KF3CT_uPA: BioMAP Diversity Plus: KF3CT Assay for urokinase plasminogen activator (uPA) Biomarker Activity (AID 2283075); details: primary human keratinocytes with fibroblasts; actives raise or lower the signal
Procedure, shortened: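 Skin co-culture (keratinocytes + foreskin fibroblasts), human primary; 24 h post-dose; uPA by ELISA; gain/loss fit vs DMSO baseline.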

[12] = read-out: E-selectin (Homo sapiens) (UniProt P16581); test: BSK_LPS_Eselectin: BioMAP Diversity Plus: LPS Assay for Eselectin Biomarker Activity (AID 2283077); details: primary human HUVEC with PBMC; actives raise or lower the signal
Procedure, shortened: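 Primary human vascular co-culture (endothelium plus PBMC) was dosed with chemical, then E-selectin quantified by ELISA at 24 h. Endpoint values derive from bidirectional curve fitting relative to DMSO.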

[13] = BSK_LPS_SRB: Viability Assessment in the BioMAP Diversity Plus: LPS Assay (AID 2283079); details: primary human HUVEC with PBMC;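 also: total protein by sulforhodamine B absorbance as a cytotoxicity measure; measured one day after compound addition; fitted in both directions against DMSO so loss or gain of signal counts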
Procedure, shortened: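 Readout is SRB absorbance at 560 nm (0.1% stain, TCA-fixed parallel cultures) as a total-protein cytotoxicity measure. Cells: primary human umbilical vein endothelium plus peripheral blood mononuclear cells, 24 h after chemical exposure; DMSO served as baseline.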

[14] = read-out: Monocyte Chemoattractant Protein-1 (MCP1), CCL2 (gene 6347); test: BSK_LPS_MCP1: BioMAP Diversity Plus: LPS Assay for Monocyte Chemoattractant Protein-1 (MCP1) Biomarker Activity (AID 2283081); details: primary human HUVEC with PBMC; actives raise or lower the signal;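 as to AC50: secreted MCP-1 protein quantified by ELISA in culture supernatant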
Procedure, shortened: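 Human endothelial–PBMC co-cultures were dosed with chemical, then LPS-driven MCP-1 levels were quantified by ELISA at 24 h. Activity in either direction was fitted versus DMSO negative control.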

[15] = BSK_LPS_PGE2: BioMAP Diversity Plus: LPS Assay for Prostaglandin E2 (PGE2) Biomarker Activity (AID 2283082); details: primary human HUVEC with PBMC; actives raise or lower the signal;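 as to AC50: secreted prostaglandin E2 measured by ELISA in LPS-stimulated co-culture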
Procedure, shortened: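 PGE2 release measured by ELISA in an LPS-activated co-culture of human umbilical vein endothelial cells and peripheral blood mononuclear cells, read at 24 h post-dosing. DMSO served as baseline for bidirectional curve fitting.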

[16] = read-out: Macrophage colony-stimulating factor (MCSF), CSF1 (gene 1435); test: BSK_LPS_MCSF: BioMAP Diversity Plus: LPS Assay for Macrophage colony-stimulating factor (MCSF) Biomarker Activity (AID 2283083); details: primary human HUVEC with PBMC; actives raise or lower the signal
Procedure, shortened: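 ELISA readout of M-CSF after 24 h compound exposure in a human endothelial/PBMC co-culture. Activity, in either direction, is fitted relative to DMSO vehicle.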

[17] = read-out: Tissue Factor, F3 (gene 2152); test: BSK_LPS_TissueFactor: BioMAP Diversity Plus: LPS Assay for Tissue Factor Biomarker Activity (AID 2283084); details: primary human HUVEC with PBMC; actives raise or lower the signal
Procedure, shortened: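 ELISA signal for cell-surface Tissue Factor (CD142) was read 24 h after compound dosing of an LPS-stimulated human endothelial–PBMC primary co-culture. Gain or loss of signal was scored relative to DMSO.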

[18] = read-out: Tumor necrosis factor (Homo sapiens) (UniProt P01375); test: BSK_LPS_TNFa: BioMAP Diversity Plus: LPS Assay for Tumour Necrosis Factor alpha (TNFa) Biomarker Activity (AID 2283085); details: primary human HUVEC with PBMC; actives raise or lower the signal;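 as to AC50: TNFa protein level quantified by ELISA in the co-culture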
Procedure, shortened: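 TNFa was quantified by ELISA in LPS-activated co-cultures of human endothelial cells and PBMC, 24 h post-dosing. Both increases and decreases versus DMSO were fitted.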

[19] = read-out: CD38, CD38 (gene 952); test: BSK_SAg_CD38: BioMAP Diversity Plus: SAg Assay for CD38 Biomarker Activity (AID 2283087); details: primary human HUVEC with PBMC; actives raise or lower the signal
Procedure, shortened: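 CD38 quantified by ELISA (fluorescence) in a superantigen-activated endothelial cell–PBMC co-culture at 24 h post-dose. Activity fitted in both directions relative to DMSO; parallel SRB and Alamar Blue cytotoxicity read-outs.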

[20] = read-out: CD40, CD40 (gene 958); test: BSK_SAg_CD40: BioMAP Diversity Plus: SAg Assay for CD40 Biomarker Activity (AID 2283088); details: primary human HUVEC with PBMC; actives raise or lower the signal
Procedure, shortened: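 Compounds were dosed onto a human primary endothelial–PBMC co-culture, and after 24 h CD40 was quantified by ELISA using a fluorescence signal. Activity in either direction was fitted relative to DMSO.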

Measured: AC50

Chain of E-selectin (Homo sapiens) (P16581 whole entry, looked up): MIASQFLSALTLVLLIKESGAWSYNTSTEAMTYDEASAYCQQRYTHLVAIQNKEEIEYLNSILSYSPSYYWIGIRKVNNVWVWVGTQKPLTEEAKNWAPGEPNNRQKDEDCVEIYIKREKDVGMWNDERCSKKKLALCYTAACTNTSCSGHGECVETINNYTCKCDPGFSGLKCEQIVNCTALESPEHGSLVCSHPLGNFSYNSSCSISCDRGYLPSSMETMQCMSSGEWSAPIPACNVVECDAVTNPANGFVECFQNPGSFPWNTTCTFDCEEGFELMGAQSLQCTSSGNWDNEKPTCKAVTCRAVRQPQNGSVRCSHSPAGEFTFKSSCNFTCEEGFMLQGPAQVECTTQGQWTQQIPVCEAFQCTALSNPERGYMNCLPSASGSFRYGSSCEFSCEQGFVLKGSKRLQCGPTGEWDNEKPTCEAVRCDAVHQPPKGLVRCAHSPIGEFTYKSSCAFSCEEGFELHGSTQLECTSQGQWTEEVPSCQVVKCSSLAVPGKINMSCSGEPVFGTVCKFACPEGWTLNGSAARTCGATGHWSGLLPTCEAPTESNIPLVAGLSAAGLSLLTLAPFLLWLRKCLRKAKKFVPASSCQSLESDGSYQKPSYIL
Chain of Tumor necrosis factor (Homo sapiens) (P01375 whole entry, looked up): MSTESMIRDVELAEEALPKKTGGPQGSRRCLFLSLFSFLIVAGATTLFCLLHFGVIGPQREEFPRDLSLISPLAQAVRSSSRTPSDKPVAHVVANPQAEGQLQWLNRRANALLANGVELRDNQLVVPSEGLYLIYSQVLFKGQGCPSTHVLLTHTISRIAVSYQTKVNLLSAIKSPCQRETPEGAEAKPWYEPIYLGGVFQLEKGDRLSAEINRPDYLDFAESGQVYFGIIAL

Sc1nc2ccccc2s1
active: [13] 3.97 µM | [14] 0.504 µM | [17] 4.28 µM
inactive: all other assays above

Cc1cc(-n2nc3ccc(Cl)cc3n2)c(O)c(C(C)(C)C)c1
inactive: all assays above

CC(C)CC(=O)CC(C)CC(C)C (stereo not given)
active: [2] 39.5 µM | [3] 34.7 µM | [6] 32.2 µM | [8] 36.7 µM | [9] 32.2 µM | [10] 37.1 µM | [11] 30.4 µM | [12] 29.6 µM | [13] 31.7 µM
inactive: all other assays above

CCCCCCC(O)CCCCCCCCCCC(=O)OC (stereo not given)
active: [2] 4.09 µM | [6] 6.22 µM | [15] 1.73 µM
inactive: all other assays above

CN(C)CCC(c1ccc(Cl)cc1)c1ccccn1 (stereo not given)
inactive: all assays above

CCCCCCCCCC/C=C/C1CC(=O)OC1=O (stereo not given)
inactive: all assays above

O=C(C(=O)c1ccccc1)c1ccccc1
inactive: all assays above

Cc1cccnc1
inactive: all assays above

CCC(C)=NO
inactive: all assays above

CC[N+](CC)(CC(=O)Nc1c(C)cccc1C)Cc1ccccc1 (tested in a mixture with another compound)
inactive: all assays above

CCCCCCCCCCCCCCCCCC[N+](C)(C)C
active: [1] 8.41 µM | [2] 0.388 µM | [3] 1.34 µM | [4] 3.47 µM | [5] 2.33 µM | [6] 1.13 µM | [7] 3.66 µM | [8] 2.49 µM | [9] 1.2 µM | [10] 3.36 µM | [11] 3.33 µM | [12] 8.27 µM | [13] 2.72 µM | [14] 3.66 µM | [16] 5 µM | [17] 8.03 µM | [19] 5 µM | [20] 5 µM
inactive: [15] | [18]

CN(C)c1ccc(C(c2ccccc2)c2ccc(N(C)C)cc2)cc1
active: [2] 3.87 µM | [12] 15.6 µM | [13] 12.5 µM | [14] 13.2 µM | [16] 8.45 µM | [18] 1.6 µM | [19] 20 µM | [20] 14.2 µM
inactive: all other assays above

CC[N+](CC)(CC(=O)Nc1c(C)cccc1C)Cc1ccccc1
inactive: all assays above

COC(=O)/C=C\C(=O)OC
inactive: all assays above

CN(C)Cc1cc(C(C)(C)C)c(O)c(C(C)(C)C)c1
active: [2] 23.9 µM and 24.5 µM | [5] 12.1 µM and 20 µM
inactive: all other assays above

CCCCCCCCCCC1CO1 (stereo not given)
inactive: [15] | [19]
active: [1] 28.5 µM | [2] 20 µM | [3] 27.6 µM | [4] 20 µM | [5] 25.7 µM | [6] 20 µM | [7] 4.61 µM | [8] 33.4 µM | [9] 24.2 µM | [10] 20 µM | [11] 28 µM | [12] 36.1 µM | [13] 20 µM | [14] 31.7 µM | [16] 31.6 µM | [17] 38.5 µM | [18] 30.9 µM | [20] 20 µM
